Screen size: about 3,300 compounds; about 280 (8.5%) were called active.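 Rule for the calls: active = mean growth inhibition over the two runs of 50% or more; inactive = mean growth inhibition under 50%.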 The list comes from a sample in which actives are over-represented; it also holds similar structures and randomly drawn compounds.
Assay: A549 NSCLC cell proliferation inhibitors – ATP luminescence, human non-small cell lung line, primary screen (AID 371);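 note: compound exposure lasted 72 h before the ATP read; 0% = untreated cell signal and 100% = no luminescence left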
Settings: at 10 µM, stronger effect = higher value

Structure (SMILES) | growth inhibition
O=C(c1ccc(F)cc1)N1CCC(N2CCCCCC2)CC1 | 0.08% (inactive)
N#CC1=C(N)N2C(=C(C#N)C1c1ccccc1)Sc1ccccc12 (stereo not drawn) | -5.42% (inactive)
CCCCOC(=O)C(C)c1c(C)[nH]c(=S)[nH]c1=O (stereo not drawn) | 5.11% (inactive)
COC(=O)CSc1ncnc2c1sc1nc(-c3ccco3)c3c(c12)CC(C)(C)OC3 | 4.18% (inactive)
CCSC(SCC)[C@H](O)[C@@H](O)[C@H](O)[C@H](O)CO | -2.15% (inactive)
CCOC(=O)c1[nH]c2ccc(Br)cc2c1NC(=O)CNC | 15.7% (inactive)
CCOC(=O)CC(=O)CSc1nc(N)c(C#N)c(-c2ccc(Cl)cc2)c1C#N | 5.46% (inactive)
CCCCCC(=O)N1CC2(CC)CN(C(=O)CCCCC)CC(CC)(C1)C2=O | 14.3% (inactive)
CC(=O)O[C@]1(C(C)=O)CC[C@H]2[C@@H]3C=C(Cl)C4=CC(=O)CC[C@]4(C)[C@H]3CC[C@@]21C | 52.6% (active)
CCOC(=O)CC1=C(C(=O)OCC)C(c2ccc(OC)c(OC)c2)C(C#N)=C(N)O1 (stereo not drawn) | -2.02% (inactive)
Cc1cc(C)n(-c2nnc(C)n2/N=C/c2ccccc2F)n1 | -1.21% (inactive)
Cn1c(NCCN2CCCCC2)cc(=O)n(C)c1=O | -1.36% (inactive)
CC(=Nc1cccc(O)c1)c1sc2ccccc2c1O | 71.6% (active)
C/C=C/c1ccccc1OCc1ccc(C(=O)O)o1 | 6.28% (inactive)
CCCCCC(=O)O[C@]1(C(C)=O)CC[C@H]2[C@@H]3CCC4=CC(=O)CC[C@]4(C)[C@H]3CC[C@@]21C | 73.5% (active)
O=C(c1ccco1)N1CCN(c2ncnc3c2[nH]c2ccccc23)CC1 | 25.7% (inactive)
COc1ccc(N2C(=O)CC(N(Cc3ccc(S(N)(=O)=O)cc3)C(C)=O)C2=O)cc1 (stereo not drawn) | 0.97% (inactive)
O=C1C(=O)N(Cc2cccnc2)C(c2ccccn2)/C1=C(/O)c1ccc(F)cc1 (stereo not drawn) | 1.96% (inactive)
NC(=O)C1CCN(CCC(=O)Nc2ccc(Br)cc2)CC1 | 7.48% (inactive)
OCCN=C(c1ccccc1)C12CN3CN(CN(C3)C1)C2 | -0.01% (inactive)
COc1cccc(-c2nc(N3CCCCC3C)c3ccccc3n2)c1O (stereo not drawn) | 61.7% (active)

Structure (SMILES) | growth inhibition
CC[C@]1(O)CC2CN(CCc3c([nH]c4ccccc34)[C@@](C(=O)OC)(c3cc4c(cc3OC)N(C=O)[C@H]3[C@@](O)(C(=O)OC)[C@H](OC(C)=O)[C@]5(CC)C=CCN6CC[C@]43[C@@H]65)C2)C1 (stereo partly drawn) | 59.6% (active)
Cn1c(NCc2ccccc2)nc2c1c(=O)n(Cc1ccc(Br)cc1)c(=O)n2C | 72.5% (active)
COc1ccc(CC(=O)Nc2cccc(-c3nnc(-c4ccco4)o3)c2)cc1 | 64% (active)
CNCCCN1c2ccccc2CCc2ccccc21 | 39.1% (inactive)
C=COC(=O)CSc1nc(-c2cccs2)ccc1C#N | 5.33% (inactive)
CCCC(CCC(=O)Nc1ccc(C(=O)OC)cc1)C(=O)O (stereo not drawn) | 5.31% (inactive)
Fc1ccc2[nH]c3c(N4CCN(c5ccccc5)CC4)ncnc3c2c1 | 90.1% (active)
CO[C@H]1C[C@@H]2CC[C@@H](C)[C@@](O)(O2)C(=O)C(=O)N2CCCC[C@H]2C(=O)O[C@H]([C@H](C)C[C@@H]2CC[C@@H](O)[C@H](OC)C2)CC(=O)[C@H](C)C=C(C)[C@@H](O)[C@@H](OC)C(=O)[C@H](C)C[C@H](C)C=CC=CC=C1C | 65.2% (active)
CC(C)OC(=O)c1c2nc3ccccc3nc2n2c1[nH]c(=O)c1ccccc12 | 60.3% (active)
Clc1cccc(-c2nn3c(COc4ccccc4)nnc3s2)c1 | -1.72% (inactive)
O=S1CCCSC1c1cccnc1 (stereo not drawn) | -0.58% (inactive)
C=CCc1cccc(/C=N/c2ncn[nH]2)c1O | 0.97% (inactive)
CCC1CCCCN1c1nc(-c2ccncc2)nc2ccccc12 (stereo not drawn) | 74.9% (active)
COc1cccc(N2CCN(C3CC(=O)N(c4cccc(Cl)c4)C3=O)CC2)c1 (stereo not drawn) | 4.23% (inactive)
CCCC(=O)Nc1nn(CCC)c2nc3ccccc3cc12 | -8.01% (inactive)
O=CN1CCN(C(=O)CN2C(=O)c3ccccc3C2=O)CC1 | -3.2% (inactive)
COc1ccc2c(c1OC)C(=O)O[C@@H]2[C@H]1c2c(cc3c(c2OC)OCO3)CCN1C | 28.5% (inactive)
COc1cccc(C(=O)Nc2ccc(-c3nnc(-c4ccco4)o3)cc2)c1 | 23.8% (inactive)
Cc1cccc(N2CC(=O)N(c3cccc(C)c3)CC2=O)c1 | 3.38% (inactive)
COc1ccc(Nc2nnc(C)c3ccccc23)cc1C(N)=O | -0.95% (inactive)
OC1(c2cccc(C(F)(F)F)c2)CCN(c2ncnc3c2[nH]c2ccccc23)CC1 | 92.4% (active)

Structure (SMILES) | growth inhibition
c1cncc(-c2nnc3sc(C4CCCCC4)nn23)c1 | 25.4% (inactive)
Cn1c(N2CCN(c3ccccn3)CC2)nc2c1c(=O)n(Cc1ccccc1Cl)c(=O)n2C | 7.18% (inactive)
Brc1cccc(-c2cnc3n2CCCCC3)c1 | 24.1% (inactive)
N=c1ncn(CC(O)CN2CCOCC2)c2nc(N3CCOCC3)[nH]c12 (stereo not drawn) | -5.31% (inactive)
CC(=O)O[C@]1(C(C)=O)CC[C@H]2[C@@H]3C[C@H](C)C4=CC(=O)CC[C@]4(C)[C@H]3CC[C@@]21C | 50% (inactive)
O=C(CCC1CCCC1)N1CCC(N2CCN(c3ccccc3)CC2)CC1 | 17.9% (inactive)
Cc1oc2cc(O)ccc2c(=O)c1-c1cnn(-c2ccccc2)c1 | 28.4% (inactive)
COc1ccc(-c2nnc3sc(-c4c(OC)cccc4OC)nn23)cc1 | 16.6% (inactive)
CCOC(=O)CNC(=O)CCCCCC(=O)NCC(=O)OCC | -12.7% (inactive)
O=C(CNC1C(=O)Nc2ccccc21)Sc1ccccc1 (stereo not drawn) | -5.29% (inactive)
COc1ccc(OC)c(C2=Nn3c(nnc3-c3ccco3)SC2)c1 | 23.2% (inactive)
CC1(C)Cc2c(c(N3CCOCC3)nc3snc(Br)c23)CO1 | 16% (inactive)
CC1(C)Cc2c(sc3nc(SCC(=O)NCc4ccco4)n(-c4ccccc4)c(=O)c23)CS1 | 22.8% (inactive)
O=C(O)CCCc1ccccc1 | -1.26% (inactive)
Cc1c(O)c(CN2CCCC2)cc2c1oc(=O)c1ccccc12 | 9.98% (inactive)
N=c1c2c(-c3ccccc3)c(-c3ccccc3)n(Cc3ccccc3)c2ncn1CCCn1ccnc1 | 91.5% (active)
CCc1nc(N)nc(N)c1-c1ccc(Cl)cc1 | 79.6% (active)
CC1(C)CC(=O)C(C=NCCN2CCN(C(=O)C34CC5CC(CC(C5)C3)C4)CC2)=C(O)C1 | 3.05% (inactive)
CC1C[C@@]2(NC(=O)NC2=O)C(C)CN1C (stereo partly drawn) | 2.94% (inactive)
CN(C)CCN(Cc1ccccc1)c1ccccn1 | 0.66% (inactive)
CC1CN(C2CCN(S(=O)(=O)c3ccc4ccccc4c3)CC2)CC(C)O1 (stereo not drawn) | 8.58% (inactive)

Structure (SMILES) | growth inhibition
NC(=O)c1ccccc1OCCOCCOCCOc1ccccc1C(N)=O | 4.77% (inactive)
CC(=O)Oc1ccc(C(c2ccc(OC(C)=O)cc2)c2ccccn2)cc1 | 14.2% (inactive)
CCOC(=O)c1cc2c(=O)n3cccc(C)c3nc2n(CCc2ccccc2)c1=N | 16.5% (inactive)
Cc1cc(O)c(C(C)C)cc1N=C1CSC(=O)N1 | 7.06% (inactive)
O=C(NCCc1ccccc1)/C(=N\O)c1ccccc1 | 10.9% (inactive)
COCCOC(=O)c1c(C)oc2ccc(OC(=O)COc3c(F)c(F)c(F)c(F)c3F)cc12 | 5.03% (inactive)
COC1=CC(=O)CC(C)C12Oc1c(Cl)c(OC)cc(OC)c1C2=O (stereo not drawn) | 51.2% (active)
C[C@]12CC[C@@H]3c4ccc(O[C@@H]5O[C@H](C(=O)O)[C@@H](O)[C@H](O)[C@H]5O)cc4CC[C@H]3[C@@H]1C[C@@H](O)[C@@H]2O | -8.48% (inactive)
C=CCNc1nc(NCc2ccccc2)c(C#N)c2c1CN(C)CC2 | 70.9% (active)
Cc1cc(=O)oc(C)c1C(=O)NCCN1CCOCC1 | -2.84% (inactive)
CN1CC2(C)CN(C(c3ccccc3)c3ccccc3)CC(C)(C1)C2O (stereo not drawn) | 6.36% (inactive)
CCOc1ccc(C2=Nn3c(nnc3-c3cccnc3)SC2)cc1 | 22.4% (inactive)
CC(COc1ccccc1)N(CCCl)Cc1ccccc1 (stereo not drawn) | 54.1% (active)
CC1(C)Cc2c(C#N)c(SCCC#N)nc(N3CCOCC3)c2CS1 | 26.4% (inactive)
Cc1cc(C)n(C(=O)CNC(=O)CCc2ccccc2)n1 | -2.74% (inactive)
COc1cccc(-c2nc(N3CC(C)CC(C)C3)c3ccccc3n2)c1O (stereo not drawn) | 30.1% (inactive)
OCCNC1=NCCN1 | -1.49% (inactive)
CCN(CC)CCCN1C(=O)C(=O)/C(=C(/O)c2ccc(OC)cc2)C1c1ccco1 (stereo not drawn) | 1.94% (inactive)
CN(C)c1ccc(C2C3C(=O)N(c4ccc(C(=O)O)cc4)C(=O)C3ON2c2ccccc2)cc1 (stereo not drawn) | 4.19% (inactive)
Cc1nnc2n(Cc3ccccc3)c(=O)c3c4c(sc3n12)COC(C(C)C)C4 (stereo not drawn) | 72.3% (active)

From PubChem BioAssay AID371 (SRMLSC, 2006)
